Bioassay records as filed in PubChem.
VDR inh = blocks the human vitamin D receptor. VDR-SRC2-3 peptide fluorescence polarization, 2 h. Potency, µM, actives largely listed as inhibitors. 400,000 tested, 0.93% active. AID 504847
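Signal is fluorescence polarization, reporting how far test compounds block the interaction of VDR with the SRC2-3 coregulator peptide after a 2 h room-temperature incubation.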
Tau ThT inhib = blocks human tau fibril formation measured by thioflavin T; AID 1460; P10636; 270,000 tested, 2.1% active; Potency, µM (doses to about 57.4 µM), most hits filed as inhibitors; recombinant tau K18 P301L, heparin-induced fibrillization, ThT fluorescence; further: nearly all actives have a fitted effect of over 55% in size
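ThT emission at 510 nm, taken 1 hr after adding 30 uM dye, quantifies aggregates formed when 20 uM heparin acts on human tau K18 P301L for 6 hr at 37 C.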
PLK1 PBD block = PLK1 (human) polo-box domain binding inhibition. Plk1 PBD binding of FITC phosphopeptide, fluorescence polarization. Potency, µM, most hits filed as inhibitors. 360,000 tested, 2.8% active. AID 720504. P53350; further: series mostly up to about 57 µM; nearly all actives have a fitted effect of over 65% in size
Target sequence (P53350 whole entry, looked up, the tested form may be a part): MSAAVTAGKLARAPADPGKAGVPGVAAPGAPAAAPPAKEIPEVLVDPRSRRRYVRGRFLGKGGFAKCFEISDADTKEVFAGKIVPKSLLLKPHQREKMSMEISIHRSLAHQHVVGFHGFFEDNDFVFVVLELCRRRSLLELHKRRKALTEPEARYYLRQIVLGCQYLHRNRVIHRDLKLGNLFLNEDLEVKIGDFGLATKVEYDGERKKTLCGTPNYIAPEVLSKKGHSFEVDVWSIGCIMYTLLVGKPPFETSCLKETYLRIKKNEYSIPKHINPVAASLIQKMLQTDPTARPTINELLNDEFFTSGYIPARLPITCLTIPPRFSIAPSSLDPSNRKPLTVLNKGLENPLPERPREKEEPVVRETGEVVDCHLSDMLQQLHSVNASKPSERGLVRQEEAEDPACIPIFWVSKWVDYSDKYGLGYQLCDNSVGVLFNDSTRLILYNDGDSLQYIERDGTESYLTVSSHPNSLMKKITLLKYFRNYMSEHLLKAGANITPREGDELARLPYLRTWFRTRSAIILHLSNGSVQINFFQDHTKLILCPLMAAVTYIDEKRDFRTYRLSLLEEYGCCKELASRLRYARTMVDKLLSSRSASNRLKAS
Sfp inh = blocks B. subtilis Sfp PPTase activity | 310,000 tested, 3.5% active | Q9F4F7 | Potency, µM, actives largely listed as inhibitors | Biochemical Sfp PPTase activity, qHTS;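 further: the enzyme is Sfp with the accession as filed and its product quenches rhodamine fluorescence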
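Reaction rates are the 30-min fluorescence difference (ex 525, em 598 nm) in wells containing 15 nM Sfp, 5 uM rhodamine-CoA and 12.5 uM BHQ-2-YbbR at pH 7.6 with 10 mM MgCl2.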
Tau fibril FP = inhibitors of human tau fibril formation; P10636; K18 P301L tau heparin fibrillization, Alexa594 FP, 6 h; Potency, µM (highest dose often 57.7 µM), usual class: inhibitors; 280,000 tested, 0.39% active; further: nearly all actives have a fitted effect of over 55% in size
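Human K18 P301L fragment (15 uM unlabeled plus 0.24 uM Alexa 594-labeled) in 100 mM sodium acetate pH 7 with compound, aggregation induced by 20 uM heparin for 6 hr at 37 C. ThT (30 uM) added for 1 hr, then Alexa 594 FP read.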
Tau fluor counter = counter-screen for tau fibril formation inhibitors. Potency, µM (highest dose often 57.7 µM). 280,000 tested, 0.93% active. tau K18 P301L Alexa594 fluorescence, heparin fibrillization; further: nearly all actives have a fitted effect of over 55% in size
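Human tau K18 P301L (15 uM unlabeled, 0.24 uM Alexa 594-labeled) in 100 mM sodium acetate pH 7 with 20 uM heparin, 6 hr at 37 C. ThT 30 uM added, 1 hr ambient; Alexa 594 FP and total fluorescence read at 555/632 nm.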
Of the large screens only hits and unclear results are named; the others gave an inactive call; [ ] = remark or other dose. Most compounds without a hit are left out; they make up all but 6% or so of the library. The call rests on the fitted dose curve; in most records, active means well fitted curve in the direction sought with a large enough effect; inconclusive means small, poorly fitted or top-dose-only effect, or another doubt; inactive means no such curve, though single readings can be large; an effect the other way counts as inactive or inconclusive.

Clc1ccccc1-c1nnn(Cc2ccc(-c3nn[nH]n3)cc2)n1	PLK1 PBD block 26.7µM
CC1=CC2=NC(=O)/C(=C\c3ccc(-c4cccc(Cl)c4)o3)C(=N)N2O1	none
CCCC(=O)OCCNc1cc(SCc2ccco2)c2nonc2c1[N+](=O)[O-]	VDR inh inconclusive, Tau ThT inhib 4µM, PLK1 PBD block inconclusive, Sfp inh 11µM, Tau fibril FP inconclusive, Tau fluor counter 4.5µM[quencher]
CCCSc1cc(NCCOC(=O)CCC)c([N+](=O)[O-])c2nonc12	VDR inh inconclusive, Tau ThT inhib inconclusive, PLK1 PBD block 17µM, Tau fluor counter inconclusive
O=C(CCl)Nc1nc(-c2ccco2)c(-c2ccco2)s1	Tau ThT inhib inconclusive, PLK1 PBD block inconclusive, Sfp inh 45µM, Tau fluor counter 13µM[quencher]
c1ccc(Cn2ccnc2C2OCCO2)cc1	none (no result: VDR inh, Tau ThT inhib, Sfp inh, Tau fibril FP, Tau fluor counter)
Fc1ccc(-c2nc(-c3cccs3)c(-c3cccs3)[nH]2)cc1	Tau fluor counter inconclusive (no result: PLK1 PBD block, Sfp inh)
Cc1ccc(C)c(NC(=O)Cn2cc(S(=O)(=O)c3ccc(F)cc3)c(=O)c3cc(F)ccc32)c1	Tau fibril FP inconclusive (no result: PLK1 PBD block, Sfp inh)
CC[C@@H]1OC(=O)[C@@H](C)[C@H](O[C@H]2C[C@@](C)(OC)[C@@H](O)[C@H](C)O2)C(C)[C@H](O[C@H]2O[C@@H](C)C[C@@H](N(C)C)[C@@H]2O)[C@@](C)(O)C[C@H](C)C(=O)[C@@H](C)[C@H](O)[C@@]1(C)O (some centres undefined)	none (no result: VDR inh, PLK1 PBD block)
O=c1cc(-c2ccc([N+](=O)[O-])cc2)nc2cc(-c3ccc(Cl)cc3)[nH]n12	Tau ThT inhib 2.24µM, Tau fluor counter inconclusive (no result: VDR inh, PLK1 PBD block)
CCOC(=O)Cc1csc(NC(=O)/C=C/c2ccco2)n1	Sfp inh 71µM (no result: Tau ThT inhib)
CC1CCc2c(nc3nc[nH]n3c2=O)C1 (centres undefined)	none
COc1cc(/C=C2/C(=O)NN(c3cccc(Cl)c3)C2=O)cc(OC)c1O	VDR inh 79.4µM (no result: Tau ThT inhib, Tau fibril FP, Tau fluor counter)
CN(C)CCCCOc1cccc(Br)c1	Tau ThT inhib inconclusive, Sfp inh 56.2µM
CCc1nc2ccc(C(=O)N3CCN(c4cccc(C)c4C)CC3)cc2nc1CC	VDR inh inconclusive, Tau ThT inhib inconclusive, PLK1 PBD block 26.7µM
O=C(NC1CCCC1)C(c1ccncc1)N(C(=O)Cn1nnc(-c2ccccc2F)n1)c1cccc(F)c1 (centres undefined)	none (no result: Tau ThT inhib, Tau fibril FP, Tau fluor counter)
COC(=O)c1c(N(S(C)(=O)=O)S(C)(=O)=O)sc2c1CCN(c1ncc(C(F)(F)F)cc1Cl)C2	Sfp inh 56µM
Cc1nc2ccccc2n1CCc1nc2c3ccccc3nc(=S)n2[nH]1	Sfp inh 50.1µM
COCCN(C(=O)C1CC1)c1nnc(-c2ccc(C)cc2)s1	none
O=S(=O)(N/N=C/c1ccccc1F)c1ccccc1	VDR inh inconclusive, PLK1 PBD block 15µM
O=C(O)c1ccccc1Nc1ccc(CCc2ccc(Cl)c(Cl)c2)cc1	VDR inh 35µM (no result: Tau ThT inhib, PLK1 PBD block, Tau fibril FP, Tau fluor counter)
COC(=O)[C@H]1CC2(CC=C(C)C)C(=O)[C@@](CC=C(C)C)(C(=O)C(C(=O)c3ccccc3)=C2OC)C1(C)C (tested in a mixture with another compound)	Tau fibril FP inconclusive (no result: PLK1 PBD block)
O=c1c(-c2ccco2)[n+]([O-])c2ccccc2n1OCc1ccccc1F	PLK1 PBD block inconclusive
O=C(O)c1ccccc1NC(=O)c1ccccc1Nc1ccccc1	PLK1 PBD block 30µM (no result: Tau ThT inhib, Tau fibril FP, Tau fluor counter)
O=C(NC(c1ccc(Cl)cc1)c1ccsc1)C1CCN(Cc2ccc(Oc3ccccc3)cc2)CC1 (centres undefined)	none (no result: VDR inh, Tau ThT inhib, Sfp inh, Tau fibril FP, Tau fluor counter)
CNS(=O)(=O)c1ccc2nc(NC(=O)c3ccc(N4C(=O)CCC4=O)cc3)sc2c1	VDR inh inconclusive, PLK1 PBD block 7.52µM, Sfp inh 14.1µM
Cc1ccc(Nc2nc(N)c([N+](=O)[O-])c(NCc3ccco3)n2)cc1C	Tau ThT inhib 16µM, Tau fibril FP inconclusive, Tau fluor counter 28µM[quencher]
[N-]=[N+]=Nc1ccc(C(=O)CSC[C@H](NC(=O)CC[C@H](N)C(=O)O)C(=O)NCC(=O)O)cc1	VDR inh 45µM (no result: PLK1 PBD block, Sfp inh)
